# Tested on: tubulin (bovine brain)
# Assay: tubulin polymerization end-point dOD, fold change relative to DMSO vehicle; higher = more polymerization (stabilization)
# Conditions: 50 µM; 60 min; 37 °C
# Description: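 In-vitro tubulin polymerization assay (Cytoskeleton HTS kit) with 4 mg/ml bovine brain tubulin in G-PEM buffer and compound at 50 uM (0.5% DMSO). Turbidity was read at 340 nm every minute for 1 h at 37 C. The end-point change in OD (dOD) was converted to % fold change relative to the DMSO vehicle (0%), and runs were scaled using DMSO and Taxol controls. The paper calls >20% an effect, 20-40% weak and >40% strong; positive values mean stabilization, negative values destabilization. Scale: negative = destabilization.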
row,SMILES,tubulin polymerization end-point dOD [%]
1,O=C(Nc1ncc(Cc2ccccc2Cl)s1)c1ccncc1,-29.4
2,Cc1cc2cc3c(cc2nc1SCC(=O)Nc1ccccc1Br)OCO3,-1.3
3,Cc1cc(NC(=O)CSc2nnc3c(C)cc4c(C)ccc(C)c4n23)no1,-40.7
4,Cc1cccc(/C=N/N=C2\NC(=O)C(Cc3cccc(C)c3)S2)c1 (stereo not given),9.8
5,COc1ccc(NC(=O)N(Cc2cc3ccc(C)c(C)c3[nH]c2=O)CC2CCCO2)cc1 (stereo not given),33.3
6,CCCn1c(NC(=O)C2CC(=O)N(c3ccc4c(c3)OCCO4)C2)nc2ccccc21 (stereo not given),-4.32
7,CCc1nc(SCC(=O)Nc2ccc(N(CC)CC)c(C)c2)c2ccccc2n1,-34
8,Cc1ccc(C(=O)Nc2ncc(Cc3ccccc3Br)s2)cn1,-35.9
9,COc1ccc2cc(CN(Cc3cccs3)C(=O)Nc3ccccc3OC)c(=O)[nH]c2c1,17.1
10,CCc1ccc2nc(SCC(=O)Nc3ccccc3OC)c(C#N)cc2c1,-25
11,Cc1ccc(C(=O)Nc2nc3ccc(Oc4ccccc4)cc3s2)cn1,15.6
12,COc1cccc(N2CCN(C(=O)c3cn(-c4ccccc4)nc3-c3cccnc3)CC2)c1,-111
13,Nc1nc(SCC(=O)NC2CCCCC2)nc2sc3c(c12)CCCC3,-12
14,O=c1[nH]c(CSc2ccccc2)nc2sc3c(c12)CCC3,-9.09
15,CCN(CC)c1ccc(NC(=O)C2CC=CCC2)cc1 (stereo not given),-23.9
16,O=C(Nc1ccc(N2CCCC2)cc1)C1COc2ccc(Cl)cc2C1 (stereo not given),19.2
17,COc1ccc(/C=N/NC(=O)c2cccc(F)c2)cc1Br,-16.1
18,CN(C)c1ccc(/C=N/NC(=O)c2cccc(F)c2)cc1,27.6
19,COc1ccccc1-n1c(SCC(=O)Nc2nc(C)cs2)nnc1-c1cccnc1,-51
20,O=C(Nc1ccc(N2CCCCCC2)cc1)C1COc2ccccc2C1 (stereo not given),37.7

row,SMILES,tubulin polymerization end-point dOD [%]
1,CCc1ccc2nc(SCC(=O)Nc3ccccc3N3CCOCC3)c(C#N)cc2c1,-7.7
2,CCc1cc2cc(OC)ccc2nc1SCC(=O)Nc1ccccc1Cl,-96.6
3,COc1ccc(CNc2c(-c3ccccc3O)nc3cnccn23)cc1,0.31
4,Cc1cccc(Cc2cnc(NC(=O)c3sc4ccccc4c3Cl)s2)c1,81.7
5,O=C(Nc1ccc(CNc2ncnc3cc(Cl)ccc23)cc1)C1CC1,8.64
6,COc1ccccc1N1CC[NH+](Cc2c(-c3ccccc3)nc3sccn23)CC1,-21.9
7,CCOc1ccc(S(=O)(=O)Nc2cc(Br)c3oc(C)c(C(C)=O)c3c2)cc1,-25.4
8,c1ccc(CCc2nc3c4ccccc4ncn3n2)cc1,-31.9
9,COc1cn(-c2ccccc2)nc1C(=O)N1CCc2ccccc21,-57.4
10,Cc1ccc(NC(=O)c2cc(F)c(Cl)cc2Cl)nc1,-57.6
11,Cc1csc(NC(=O)CSc2nnc(-c3cccnc3)n2-c2ccccc2C)n1,-45.1
12,CSc1ncc(C(=O)Nc2ccc(Oc3ccc4c(c3)OCO4)cc2)cn1,-8.44
13,CCc1noc(CSc2ncnc3scc(-c4ccc(C)cc4)c23)n1,30.2
14,CC(C)n1ncc2cc(C(=O)Nc3cccc4c3CCCC4)cnc21,-23.5
15,Cc1ccc2cc(C#N)c(SCC(=O)c3ccc(F)cc3)nc2c1C,20
16,O=C(NC1=NCCS1)c1sc2cccc(F)c2c1COc1ccccc1,34.2
17,CCc1cc2cc3c(cc2nc1SCC(=O)NCCc1ccccc1)OCO3,387
18,O=C(c1cccnc1N1CCCC1)N1CC=C(c2c[nH]c3ccccc23)CC1,-49.4
19,CCS(=O)(=O)N1CCc2cc(C3=NN=C(NCc4ccc5c(c4)OCO5)SC3)ccc21,227
20,CC(=O)Nc1ccc(Nc2nc(-c3c(C)nc4ccccn34)cs2)cc1,30.8

# Reference: the supplement of paper PMC4380459
